Screens as filed in PubChem BioAssay.
Tgondii IFNg: T. gondii growth inhibition with IFN-gamma, primary screen, cell-based; activity change, negative = inhibition, % (no concentration beside the values); 3.8% of 69,000 active; Toxoplasma gondii growth in IFN-gamma-treated host cells; hits give low values; in the data active = activity change below about -70%, passing the limit was not always enough;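 note: host cells are HeLa cells infected with Toxoplasma gondii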
Active calls of the source: *; ! = not active in a repeat. The entries come from a sample that favours hits as a whole.

SMILES	Tgondii IFNg
Cc1cccc(-c2nnc(-c3nc(N4CCCCC4C)c4ccccc4n3)o2)c1 (centres undefined)	27
Clc1ccc(SCc2csc(-c3ccc(Cl)cc3)n2)cc1	-5
Cc1ccc(NC(=O)CN2C(=O)CCc3cc(S(=O)(=O)N4CCC(C)CC4)ccc32)cc1Cl	-103*
O=C(c1cc2cccnc2n(Cc2ccccc2F)c1=O)N1CCCC1	68
CC(=O)Nc1ccc(NC(=O)CN2C(=O)CCc3cc(S(=O)(=O)N4CCCCC4C)ccc32)cc1 (centres undefined)	-6
O=c1cc(-c2ccc(O)c(O)c2)oc2cc(O)cc(O)c12	9
Cc1ccc2c(c1)cc(S(=O)(=O)c1ccccc1)c(=O)n2CC(=O)NC(C)C	-3
COc1cccc(N(Cc2nc(-c3ccc(C)cc3)oc2C)S(=O)(=O)c2ccc(C)cc2)c1	-5
CCC1=NOC(CNC(=O)Cc2c(C)nn(-c3ccccc3)c2C)C1 (centres undefined)	44
COc1ccc(OC)c(NC(=O)CC(=O)NCC2CCCO2)c1 (centres undefined)	3
COc1ccc(Cc2cnc(NC(=O)Cc3ccc(-n4nnnc4C)cc3)s2)cc1	-62
Cc1cc(NC(=O)c2c(O)c3cccnc3n(-c3cccc(F)c3)c2=O)ccc1F	-36
COc1cc2[nH]c(=O)c(CN3CCNC(=O)C3C)cc2c(OC)c1OC (centres undefined)	-1
O=C(Cn1ncc2c(N3CCN(c4ccccc4)CC3)ncnc21)Nc1ccc(OC(F)(F)F)cc1	-52
CC1=CC(C)(C)N=C(Nc2nc(C)c3cc(C)cc(C)c3n2)N1	-99*
CCCS(=O)(=O)Nc1ccc(F)c(C(=O)c2c[nH]c3ncc(-c4ccc(Cl)cc4)cc23)c1F	-79*
Cc1ccc(Cl)cc1NC(=O)COc1ccccc1Br	-83*
Cc1ccc(C2c3[nH]c4ccccc4c3CCN2C(=O)c2ccnn2C)cc1 (centres undefined)	175
CCOc1ncccc1-c1nc2ccccc2s1	75
CC[C@H](CC#N)OC(=O)N[C@@H](C)c1cccc(NC(=O)Nc2ccc(-c3cnco3)c(OC)c2)c1	-82*
Cn1cc(CC(=O)NCc2cnn3ccccc23)c2ccccc21	42
Cc1cc(C)cc(NC(=O)C(=O)NCCc2csc(-c3ccc(C(F)(F)F)cc3)n2)c1	98
COCC(=O)N1CCc2cc(C(=O)O)c(-c3ccnn3C)nc2CC1	3
CCC(NC(=O)c1cc2ncccn2n1)c1nc(C)c(C)s1 (centres undefined)	-7
CCN(CC)CCNc1ccc(CO)c2sc3ccccc3c(=O)c12	-97*!
SMILES	Tgondii IFNg
COc1ccc(-n2c(CN)n[nH]c2=O)cc1Cl	-4
COc1cccc(CNC(=O)c2c(O)c3cccnc3n(-c3ccc(F)cc3)c2=O)c1	163
Cc1cc(C)n(Cc2nc(-c3ccc(NC(=O)c4ccc(F)c(Cl)c4)cc3)oc2C)n1	308
CCC(=O)c1cn(S(=O)(=O)c2ccc(C)cc2)c2ccccc12	-101*
CCN1C(=O)CCCC12CCCN(C(=O)c1ccc3ncccc3c1)C2 (centres undefined)	-30
CN1C(=O)c2cc(NC(=O)Nc3cccc(C#N)c3)ccc2OC[C@H]2O[C@@H](CC(=O)Nc3ccc4c(c3)CCC4)CC[C@@H]21	-58
CCN(CC)c1ncnc2c1cnn2CC(=O)Nc1cccc(Cl)c1C	-41
CN1CCN2CCN(Cc3ccc4[nH]ccc4c3)CC2C1 (centres undefined)	-3
CCc1ccc(S(=O)(=O)N2CCC3(CC2)NCCN=C3NCc2ccc(F)cc2)cc1	-4
O=C1C[C@@H](c2ccccc2)Oc2cc(O)cc(O)c21	1
COc1cc2ncn(-c3cc(OCc4ccccc4C(F)(F)F)c(C(N)=O)s3)c2cc1OC	-88*
CC(C)(C)C1CCc2[nH]nc(C(=O)Nc3ccccc3OCc3ccccn3)c2C1 (centres undefined)	-79*
Cc1nccn1-c1ccccc1CNC1CCC2(CCNCC2)CC1	3
COc1cc(Nc2nc(-c3nnc(-c4cccc(C)c4)o3)nc3ccccc23)cc(OC)c1	-130*
O=C1N(Cc2cccnc2)C(=O)C2(CCN(Cc3cc4ccccc4o3)CC2)N1CCc1ccccc1	-86*
COc1ccc2c(c1)c(C1=C(c3c[nH]c4ccccc34)C(=O)NC1=O)cn2CCCN(C)C	-52
COc1cc2c(cc1OC)C(Nc1ccc(Br)cc1)=NC1(CCCC1)C2	-85*
Cc1ccc(-c2coc(-c3ccc(NC(=O)Nc4ccc5c(c4)OCO5)cc3)n2)c(C)c1	19
O=C(CSc1nc(=O)c2ccccc2s1)NC12CC3CC(CC(C3)C1)C2	20
CC(NCc1nc(Cc2ccccc2F)no1)c1cn2ccsc2n1 (centres undefined)	-2
COc1ccc2c3c(n(C)c2c1)[C@@H](CO)N(C(=O)CC1CC1)CC31CN(C(=O)NC(C)C)C1	129
COc1ccc(-c2nc(Nc3cc(OC)c(OC)c(OC)c3)c3ccccc3n2)cc1	-35
CC(=O)N1CCOC(Cc2cccc(C(F)(F)F)c2)C1 (centres undefined)	-3
CN(C)C(=O)CN1C[C@@H]2CCCN(Cc3cnn(C)c3)[C@@H]2C1	151
O=C(Nc1csc(-c2ccc(Cl)cc2)c1)c1cccnc1Oc1ccc(Cl)cc1	70
CC(C)n1nccc1NC(=O)CN1CCC(C2CCCCN(C)C2=O)CC1 (centres undefined)	-6
CCn1ccnc1Cn1nc(C2CCNCC2)n(CC)c1=O	1
CN(C)CCNC(=O)[C@H]1CC2CN(Cc3ccoc3)CC2N1C (some centres undefined)	18
C#CC(CC)(CC)NC(=O)Nc1cnccc1C(F)(F)F	40
